From PubChem BioAssay (NCATS)
Results filed as inconclusive are left out. A call without a number means that no potency is given here. Activity calls are given as the source filed them. The call rests on the fitted dose curve; in most records, active means well fitted curve in the direction sought with a large enough effect; inconclusive means small, poorly fitted or top-dose-only effect, or another doubt; inactive means no such curve, though single readings can be large; an effect the other way counts as inactive or inconclusive.

Assays:
[1] = Quantitative High-Throughput drug screen in 47 multiple myeloma cell lines against the NCATS MIPE library collection: RPMI8226_ATCC cell viability assay (AID 1919871); further: nearly all actives have a fitted effect of over 30% in size; further: potency means the concentration at half of the fitted maximal effect
Procedure, shortened: (§1)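 Plated at 500 cells per well, myeloma lines received MIPE 4.0 compounds by pin tool. Following 48 h culture at 37 °C, CellTiter-Glo luminescence gave viability relative to DMSO and media-only controls.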

[2] = Quantitative High-Throughput drug screen in 47 multiple myeloma cell lines against the NCATS MIPE library collection: OPM2_DSMZ cell viability assay (AID 1919872); further: nearly all actives have a fitted effect of over 30% in size; further: potency means the concentration at half of the fitted maximal effect
Procedure, shortened: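 CellTiter-Glo luminescence (ATP) after 48 h compound exposure, 37C/5% CO2; 500 cells/well; MIPE 4.0 approved/investigational drugs pinned in; DMSO = 100%, media only = 0% viability.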

[3] = Quantitative High-Throughput drug screen in 47 multiple myeloma cell lines against the NCATS MIPE library collection: KMS11_JCRBsus cell viability assay (AID 1919873); further: nearly all actives have a fitted effect of over 50% in size; further: potency means the concentration at half of the fitted maximal effect
Procedure, shortened: as §1

[4] = Quantitative High-Throughput drug screen in 47 multiple myeloma cell lines against the NCATS MIPE library collection: KMS28BM_JCRB cell viability assay (AID 1919874); further: nearly all actives have a fitted effect of over 35% in size; further: potency means the concentration at half of the fitted maximal effect
Procedure, shortened: as §1

[5] = target: Cytochrome P450 3A4 (Homo sapiens) (UniProt P08684); assay: qHTS for inhibitors of CYP3A4 against the NCATS DSHEA and TCM libraries (AID 1919971);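 further: inhibition lowers luminescence from luciferin made by CYP3A4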
Cytochrome P450 3A4 (Homo sapiens), sequence (P08684 whole entry, looked up): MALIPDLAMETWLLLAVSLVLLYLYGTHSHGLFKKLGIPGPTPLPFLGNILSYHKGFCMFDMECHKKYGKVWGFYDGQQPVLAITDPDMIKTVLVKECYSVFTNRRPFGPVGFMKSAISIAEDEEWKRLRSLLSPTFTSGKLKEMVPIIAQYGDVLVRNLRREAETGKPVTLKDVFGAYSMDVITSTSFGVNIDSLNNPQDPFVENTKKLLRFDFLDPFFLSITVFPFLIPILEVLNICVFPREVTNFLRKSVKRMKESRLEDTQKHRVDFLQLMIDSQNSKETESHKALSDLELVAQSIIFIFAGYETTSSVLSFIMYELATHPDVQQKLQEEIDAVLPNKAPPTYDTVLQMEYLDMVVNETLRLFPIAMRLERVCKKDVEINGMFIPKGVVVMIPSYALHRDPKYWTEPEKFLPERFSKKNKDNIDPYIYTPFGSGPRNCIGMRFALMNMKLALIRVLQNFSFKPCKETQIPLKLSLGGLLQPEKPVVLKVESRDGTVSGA
Procedure, shortened: (§2)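 Light output from converted D-luciferin reports remaining CYP activity. Compounds preincubate with enzyme and substrate for 15 min; NADPH regeneration (1x final) runs the reaction for 30-45 min.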

[6] = target: Cytochrome P450 2D6 (Homo sapiens) (UniProt P10635); assay: qHTS for inhibitors of CYP2D6 against the NCATS DSHEA and TCM libraries (AID 1919972)
Cytochrome P450 2D6 (Homo sapiens), sequence (P10635 whole entry, looked up): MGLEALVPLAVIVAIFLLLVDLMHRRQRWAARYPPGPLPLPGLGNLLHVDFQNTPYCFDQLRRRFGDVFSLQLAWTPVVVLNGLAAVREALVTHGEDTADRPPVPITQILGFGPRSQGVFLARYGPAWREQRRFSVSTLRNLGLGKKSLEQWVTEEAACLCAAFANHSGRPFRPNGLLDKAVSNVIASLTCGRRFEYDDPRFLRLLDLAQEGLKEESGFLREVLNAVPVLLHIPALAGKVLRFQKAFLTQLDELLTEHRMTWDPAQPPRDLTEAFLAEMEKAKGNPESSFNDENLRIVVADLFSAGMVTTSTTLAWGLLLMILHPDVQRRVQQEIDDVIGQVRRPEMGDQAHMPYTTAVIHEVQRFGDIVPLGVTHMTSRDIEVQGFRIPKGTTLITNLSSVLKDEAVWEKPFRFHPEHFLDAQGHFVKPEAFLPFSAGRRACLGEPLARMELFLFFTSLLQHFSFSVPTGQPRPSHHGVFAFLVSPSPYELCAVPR
Procedure, shortened: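 Steps: enzyme plus luciferin substrate dispensed; test substances pinned; 15 min RT; 1x NADPH regenerating solution added, 30–45 min RT protected from light; detection reagent, 30 min RT; luminescence measured. Minus-enzyme wells as background.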

[7] = target: Cytochrome P450 2C9 (Homo sapiens) (UniProt P11712); assay: qHTS for inhibitors of CYP2C9 against the NCATS DSHEA and TCM libraries (AID 1919973);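 further: luminogenic pro-luciferin CYP2C9 substrate turned into luciferin with NADPH regeneration; series mostly up to about 34 µM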
Cytochrome P450 2C9 (Homo sapiens), sequence (P11712 whole entry, looked up): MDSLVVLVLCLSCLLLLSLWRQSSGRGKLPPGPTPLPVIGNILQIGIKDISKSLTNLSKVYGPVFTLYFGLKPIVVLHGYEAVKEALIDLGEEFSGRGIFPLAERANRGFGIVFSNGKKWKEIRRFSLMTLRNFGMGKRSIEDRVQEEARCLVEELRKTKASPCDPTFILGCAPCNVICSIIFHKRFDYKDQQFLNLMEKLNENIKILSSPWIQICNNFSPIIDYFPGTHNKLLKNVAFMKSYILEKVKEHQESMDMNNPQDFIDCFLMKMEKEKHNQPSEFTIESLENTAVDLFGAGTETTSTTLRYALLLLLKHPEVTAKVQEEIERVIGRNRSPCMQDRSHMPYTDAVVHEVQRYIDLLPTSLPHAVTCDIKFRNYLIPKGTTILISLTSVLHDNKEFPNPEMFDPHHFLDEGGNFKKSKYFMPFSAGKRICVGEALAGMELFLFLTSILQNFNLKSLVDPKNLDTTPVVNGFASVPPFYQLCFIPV
Procedure, shortened: as §2

[8] = target: Cytochrome P450 2C19 (Homo sapiens) (UniProt P33261); assay: qHTS for inhibitors of CYP2C19 against the NCATS DSHEA and TCM libraries (AID 1919974);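 further: luminescence from luciferin released by CYP2C19 oxidation of a pro-luciferin substrate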
Cytochrome P450 2C19 (Homo sapiens), sequence (P33261 whole entry, looked up): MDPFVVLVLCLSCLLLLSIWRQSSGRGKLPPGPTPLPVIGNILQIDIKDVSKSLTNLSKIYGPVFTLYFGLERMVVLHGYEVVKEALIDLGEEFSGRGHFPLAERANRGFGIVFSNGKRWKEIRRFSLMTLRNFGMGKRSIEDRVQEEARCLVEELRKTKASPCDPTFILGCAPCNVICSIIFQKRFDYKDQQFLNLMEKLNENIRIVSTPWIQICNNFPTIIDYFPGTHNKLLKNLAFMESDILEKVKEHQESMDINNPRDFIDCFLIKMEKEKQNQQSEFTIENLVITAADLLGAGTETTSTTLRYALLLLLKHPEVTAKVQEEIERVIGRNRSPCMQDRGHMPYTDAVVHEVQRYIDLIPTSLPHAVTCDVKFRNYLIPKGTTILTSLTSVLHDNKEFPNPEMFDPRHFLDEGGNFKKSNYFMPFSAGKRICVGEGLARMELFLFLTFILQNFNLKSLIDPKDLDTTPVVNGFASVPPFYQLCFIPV
Procedure, shortened: as §2

[9] = KB-3-1 P-gp reporter qHTS against the NCATS DSHEA and TCM libraries (AID 1919975)
Procedure, shortened: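 Cell viability qHTS: 500 KB-3-1 cells/well, substances in titration, ~72 h, 37C; luminescent CellTiter-Glo read.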

[10] = target: Cytochrome P450 1A2 (Homo sapiens) (UniProt P05177); assay: qHTS for inhibitors of CYPIA2 against the NCATS DSHEA and TCM libraries (AID 1919976);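 further: light from luciferin formed by CYP1A2 from a pro-luciferin substrate; series mostly up to about 37 µM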
Cytochrome P450 1A2 (Homo sapiens), sequence (P05177 whole entry, looked up): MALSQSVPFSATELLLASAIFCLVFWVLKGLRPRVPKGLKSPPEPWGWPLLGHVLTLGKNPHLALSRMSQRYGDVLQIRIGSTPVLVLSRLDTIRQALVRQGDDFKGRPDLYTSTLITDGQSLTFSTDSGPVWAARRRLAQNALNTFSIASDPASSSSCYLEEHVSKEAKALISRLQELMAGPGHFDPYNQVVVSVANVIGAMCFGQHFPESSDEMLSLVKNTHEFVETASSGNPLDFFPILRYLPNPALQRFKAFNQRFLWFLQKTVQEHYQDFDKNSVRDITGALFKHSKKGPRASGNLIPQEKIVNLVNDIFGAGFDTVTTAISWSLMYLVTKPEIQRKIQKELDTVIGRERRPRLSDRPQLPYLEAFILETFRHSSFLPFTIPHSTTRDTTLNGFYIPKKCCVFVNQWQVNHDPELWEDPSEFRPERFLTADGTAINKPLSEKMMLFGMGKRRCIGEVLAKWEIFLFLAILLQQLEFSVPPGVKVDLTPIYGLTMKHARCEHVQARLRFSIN
Procedure, shortened: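 In this quantitative HTS, inhibition of recombinant human CYP1A2 was measured as loss of luciferin-derived luminescence. Turnover ran 30-45 min at RT after NADPH regeneration solution was added.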

## COc1c(Cl)cc2c([nH]c3cnccc32)c1NC(=O)c1cccnc1C
[1]
  Potency: inactive
[2]
  Potency: inactive
[3]
  Potency: 23.5 µM (active)
[4]
  Potency: 26.4 µM (active)

## Cn1cnc([N+](=O)[O-])c1Sc1ncnc2nc[nH]c12
[1]
  Potency: 0.935 µM (active)
[2]
  Potency: 0.833 µM (active)
[4]
  Potency: 5.9 µM (active)

## N=c1nc(N2CCCCC2)cc(N)n1O
[1]
  Potency: inactive
[3]
  Potency: inactive
[4]
  Potency: inactive

## NC(=O)c1cnccn1
[1]
  Potency: inactive
[2]
  Potency: inactive
[3]
  Potency: inactive
[4]
  Potency: inactive
[5]
  outcome: inactive
[6]
  outcome: inactive
[7]
  outcome: inactive
[8]
  outcome: inactive
[9]
  outcome: inactive
[10]
  outcome: inactive

## C[C@]12CC[C@H](O)CC1=CC[C@@H]1[C@H]2CC[C@]2(C)C(c3cccnc3)=CC[C@H]12
[1]
  Potency: inactive
[2]
  Potency: inactive
[4]
  Potency: inactive

## CCOc1cc(C(=O)Nc2ccc(Cl)c(-c3nc4ccccc4[nH]3)c2)cc(OCC)c1OCC
[1]
  Potency: 18.7 µM (active)
[4]
  Potency: inactive

## COc1cc(Oc2ccnc3cc(OC)c(OC)cc23)ccc1NC(=O)NC(C)c1nccs1 (centres undefined)
[1]
  Potency: 16.6 µM (active)
[3]
  Potency: 18.7 µM (active)
[4]
  Potency: 9.35 µM (active)

## Cc1c(C)c2c(c(C)c1O)CCC(C)(COc1ccc(CC3SC(=O)NC3=O)cc1)O2 (centres undefined)
[1]
  Potency: inactive
[2]
  Potency: inactive
[4]
  Potency: inactive

## COCC(=O)NCC=Cc1ccc2ncnc(Nc3ccc(Oc4ccc(C)nc4)c(C)c3)c2c1
[1]
  Potency: 16.6 µM (active)
[3]
  Potency: 18.7 µM (active)
[4]
  Potency: 29.6 µM (active)

## Cc1csc(NC(=O)c2sc3nc4c(c(C(F)(F)F)c3c2N)CCC4)n1
[1]
  Potency: 13.2 µM (active)
[2]
  Potency: inactive
[4]
  Potency: 26.4 µM (active)

## CNC(=O)c1ccc(N2C(=S)N(c3ccc(C#N)c(C(F)(F)F)c3)C(=O)C2(C)C)cc1F
[1]
  Potency: inactive
[2]
  Potency: inactive
[4]
  Potency: inactive

## CC(C)C[C@H](NC(=O)[C@@H](O)[C@H](N)Cc1ccccc1)C(=O)O
[1]
  Potency: 20.9 µM (active)
[3]
  Potency: 9.35 µM (active)
[4]
  Potency: 16.6 µM (active)

## N#Cc1ccc(C(c2ccc(C#N)cc2)n2cncn2)cc1
[1]
  Potency: 5.9 µM (active)
[2]
  Potency: 9.35 µM (active)
[4]
  Potency: 5.9 µM (active)

## O=c1ncn2nc(Sc3ccc(F)cc3F)ccc2c1-c1c(Cl)cccc1Cl
[1]
  Potency: inactive
[4]
  Potency: inactive

## OCCn1cc(-c2cnc3nnn(Cc4ccc5ncccc5c4)c3n2)cn1
[1]
  Potency: inactive
[3]
  Potency: inactive

## O=C(c1cc(Cc2n[nH]c(=O)c3ccccc23)ccc1F)N1CCN(C(=O)C2CC2)CC1
[1]
  Potency: inactive
[2]
  Potency: inactive
[4]
  Potency: inactive

## O=C(NOC[C@H](O)CO)c1ccc(F)c(F)c1Nc1ccc(I)cc1F
[1]
  Potency: 0.0296 µM (active)
[3]
  Potency: inactive
[4]
  Potency: inactive

## NNCCc1ccccc1
[1]
  Potency: inactive
[3]
  Potency: inactive

## CN(C)C(=O)c1ccc(S(=O)(=O)c2ccc(NC(=O)[C@@](C)(O)C(F)(F)F)c(Cl)c2)cc1
[1]
  Potency: inactive
[2]
  Potency: inactive
[4]
  Potency: inactive

## Cn1cnc2c(F)c(Nc3ccc(Br)cc3Cl)c(C(=O)NOCCO)cc21
[1]
  Potency: 0.935 µM (active)
[3]
  Potency: inactive

## Cc1cccc(-c2nn(C(=S)Nc3ccccc3)cc2-c2ccnc3ccccc23)n1
[1]
  Potency: inactive
[2]
  Potency: inactive
[4]
  Potency: inactive

## CO[C@@H]1[C@H](N(C)C(=O)c2ccccc2)C[C@H]2O[C@]1(C)n1c3ccccc3c3c4c(c5c6ccccc6n2c5c31)C(=O)NC4
[1]
  Potency: 7.43 µM (active)
[2]
  Potency: 3.72 µM (active)
[3]
  Potency: 1.87 µM (active)
[4]
  Potency: 2.96 µM (active)

## COc1ccc2nc(S(=O)Cc3ncc(C)c(OC)c3C)[nH]c2c1 (centres undefined)
[1]
  Potency: inactive
[3]
  Potency: inactive

## CC(C)(Sc1ccc(CCN(CCCCC2CCCCC2)C(=O)NC2CCCCC2)cc1)C(=O)O
[1]
  Potency: 4.18 µM (active)
[3]
  Potency: inactive
[4]
  Potency: inactive

## CNC(=O)c1ccc(C)c(-n2c(C)cc(OCc3ccc(F)cc3F)c(Br)c2=O)c1
[1]
  Potency: inactive
[2]
  Potency: inactive
[4]
  Potency: inactive

## CCOc1ccn(-c2ccc(F)cc2)c(=O)c1C(=O)Nc1ccc(Oc2ccnc(N)c2Cl)c(F)c1
[2]
  Potency: inactive

## Nc1nc2ccc(OC(F)(F)F)cc2s1
[2]
  Potency: 18.7 µM (active)
[3]
  Potency: inactive

## CCc1cncnc1N1CCN(Cc2nc3ccc(C(F)(F)F)cc3[nH]2)CC1
[2]
  Potency: 9.35 µM (active)
[3]
  Potency: 11.8 µM (active)

## Cc1cccc(-c2[nH]c(C(C)(C)C)nc2-c2ccc3nccnc3c2)n1
[2]
  Potency: inactive

## Cc1cc([C@@H](C)Nc2ccccc2C(=O)O)c2nc(N3CCOCC3)cc(=O)n2c1
[2]
  Potency: 42.9 µM (active)

## C[C@@H]1CN(Cc2ccc(F)cc2)[C@@H](C)CN1C(=O)c1cc2c(C(=O)C(=O)N(C)C)cn(C)c2cc1Cl
[2]
  Potency: inactive

## OC(CCN1CCCCC1)(c1ccccc1)C1CC2C=CC1C2 (centres undefined)
[2]
  Potency: inactive

## Cc1ccc(NC(=O)c2cccc(C(C)(C)C#N)c2)cc1Nc1ccc2ncn(C)c(=O)c2c1
[2]
  Potency: 16.6 µM (active)
[3]
  Potency: 11.8 µM (active)
